An excerpt weighted towards active compounds, which were near 2.4% of everything screened.
CRFR2-BP ag = agonists of human CRF-binding protein/CRF-R2 receptor complex. HEK293 CRF-R2/CRF-BP, calcium dye fluorescence (FLIPR); percent of saturating CRF peptide response. activation, % at 13.2 µM. hit rate 0.46% among 350,000;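 active = activation of at least 50%, plus an integration ratio under a set limit after plate pattern correction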;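 also: plate controls were neutral control wells without compound for no effect and CRF at EC100 for full effect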
RTF Ca sens inh = cardiac RTF calcium desensitization; P19429+P45379; IANBD-labeled cardiac RTF, Ca2+ fluorescence; inhibition, % at 7.15 µM; hit rate 0.12% among 340,000; AID 493244;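 active = inhibition above the mean inhibition of all tested compounds plus 3 SD, cut at about 17% in these data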;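 also: assay run at fixed EC70 calcium of 1.6 mM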
cardiac RTF act = cardiac RTF calcium sensitization. P19429+P45379. IANBD-labeled TnC RTF fluorescence at EC20 calcium; 0% EC20 calcium, 100% full calcium. activation, % at 7.2 µM. hit rate 0.24% among 340,000. AID 493008;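 active = activation above the mean over all tested compounds plus 3 SD, cut at about 30% in these data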;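 also: rise in fluorescence read as greater calcium sensitivity of cardiac thin filaments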
ANO1 block = blocks the mouse calcium-activated chloride channel TMEM16A. Q8BHY3. HEK293 TMEM16A/YFP iodide influx fluorescence, ionomycin. normalized B-score (activity score, 25-100; higher = stronger inhibition) at 10 µM. hit rate 1.2% among 310,000. AID 588511;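 active = ratio plate-corrected score three or more library SD toward inhibition, starting fluorescence score within five deviations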;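 also: score derived from kinetic fluorescence span divided by baseline fluorescence per well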
Target sequence (Q8BHY3 whole entry, looked up): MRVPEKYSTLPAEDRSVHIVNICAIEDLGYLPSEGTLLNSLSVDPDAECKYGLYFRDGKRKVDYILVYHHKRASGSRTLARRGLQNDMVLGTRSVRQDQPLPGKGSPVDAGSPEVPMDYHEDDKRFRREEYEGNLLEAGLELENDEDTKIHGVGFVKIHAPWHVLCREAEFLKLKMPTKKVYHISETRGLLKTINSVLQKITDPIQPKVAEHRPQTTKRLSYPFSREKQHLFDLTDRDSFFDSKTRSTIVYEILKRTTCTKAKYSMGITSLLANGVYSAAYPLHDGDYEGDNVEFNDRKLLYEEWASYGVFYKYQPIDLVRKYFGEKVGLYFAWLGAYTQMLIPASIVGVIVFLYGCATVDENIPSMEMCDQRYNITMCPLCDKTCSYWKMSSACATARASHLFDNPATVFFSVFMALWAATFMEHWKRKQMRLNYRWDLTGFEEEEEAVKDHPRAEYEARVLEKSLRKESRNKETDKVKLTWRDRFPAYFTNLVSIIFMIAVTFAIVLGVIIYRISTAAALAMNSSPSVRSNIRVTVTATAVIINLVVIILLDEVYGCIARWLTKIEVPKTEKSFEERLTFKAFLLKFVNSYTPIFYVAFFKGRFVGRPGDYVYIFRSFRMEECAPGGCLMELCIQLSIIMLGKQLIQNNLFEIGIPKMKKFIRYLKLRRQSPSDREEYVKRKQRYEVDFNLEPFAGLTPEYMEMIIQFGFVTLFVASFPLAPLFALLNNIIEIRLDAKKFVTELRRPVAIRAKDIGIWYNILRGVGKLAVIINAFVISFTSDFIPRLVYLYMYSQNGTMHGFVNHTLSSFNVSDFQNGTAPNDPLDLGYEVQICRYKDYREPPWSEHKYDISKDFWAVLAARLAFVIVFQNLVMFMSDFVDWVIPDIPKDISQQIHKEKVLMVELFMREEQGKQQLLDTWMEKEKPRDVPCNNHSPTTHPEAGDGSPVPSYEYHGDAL
ANO1 activ = activators or potentiators of mouse TMEM16A chloride channel | HEK293 TMEM16A/YFP-H148Q/I152L, iodide quench fluorescence; stronger effect = lower value | hit rate 0.3% among 340,000 | Q8BHY3 | B-score at 10 µM;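 active = fluorescence-ratio B-score plate-corrected deviation score at least 3 library SD below zero, with starting fluorescence score within 5 deviations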;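 also: channel opened by trigger with iodide after compound preincubation; score built on the fluorescence ratio of max minus min over baseline; more negative score means more quench and so TMEM16A activation or potentiation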
CRFR2-BP antag = antagonists of CRF-binding protein/CRF-R2 receptor complex; HEK293 CRF-R2/CRF-BP, CRF-induced calcium fluorescence; inhibition, % at 11.8 µM; hit rate 0.59% among 350,000; AID 588475;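 active = inhibition of the ligand-induced calcium signal above about 50% at the single tested concentration, limit read from the data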
* hit, by the source's call; i = inactive; x = no result given.

SMILES | CRFR2-BP ag | RTF Ca sens inh | cardiac RTF act | ANO1 block | ANO1 activ | CRFR2-BP antag
NNC(=O)c1cc2c(N3CCC(Cc4ccccc4)CC3)ncnc2s1 | -5 | 7 | 4 | 100* | i | -39
CC(=O)c1sc(Nc2nc3ccc(F)cc3s2)nc1C | -1 | -4 | -4 | 25* | i | -30
O=C(c1cccc([N+](=O)[O-])c1)c1ccc2c(c1)OCCOCCOCCO2 | 1 | x | x | i | i | 58*
COc1ccc(CCNC(=S)NCCc2ccc(OC)c(OC)c2)cc1OC | -1 | x | x | 25* | i | -12
COc1ccccc1C/C(N)=N/OC(=O)COc1cccc(C)c1C | -2 | 19* | -3 | i | i | 18
CCN1CCN(c2ccc(NC(=O)c3ccc(Cl)c(S(=O)(=O)N4CCCC4)c3)cc2)CC1 | 0 | -8 | 2 | x | i | 5
COC(=O)CCc1ccc(O)cc1 | -1 | -6 | 10 | i | i | 7
O=C(OCn1nnc2ccccc2c1=O)c1cccnc1Cl | 0 | 0 | -8 | 100* | i | 6
Cn1c(=O)c2c3c(sc2n2cnnc12)CCC3 | 0 | -7 | 5 | 25* | i | -20
O=C(Cn1ncc2c3ccccc3n(Cc3ccccc3F)c2c1=O)NCCN1CCOCC1 | 0 | 1 | 0 | i | i | -26
COc1ccc(NC(=S)NC(=O)c2ccc3c(c2)OCCO3)cc1 | 3 | 1 | -1 | x | i | 19
c1ccc(CCn2nnnc2CN2CCCc3ccccc32)cc1 | 68* | -14 | 9 | i | i | -17
CC(=O)N1CCCN(Cc2nc(C3(c4ccc(C)cc4)CCCC3)no2)CC1 | 1 | -8 | -3 | i | i | -16
COc1cc(N=Nc2ccccc2C(=O)O)ccc1O | 0 | -8 | 1 | i | i | -4
Cc1ccccc1NC(=O)c1ccc(F)c(S(=O)(=O)N2CCN(c3ccccn3)CC2)c1 | 0 | -2 | -3 | i | i | -17
OCCC1CN(Cc2ccc(Oc3ncccn3)cc2)CCN1Cc1ccc(F)c(F)c1 (stereo not drawn) | 4 | -2 | -5 | i | i | -4
O=C(CSc1nnc(-c2cccs2)n1C1CC1)NC1CCS(=O)(=O)C1 (stereo not drawn) | -2 | -5 | -1 | x | i | -18
CCCn1nc(C(=O)Nc2ccc(S(=O)(=O)Nc3nccs3)cc2)c2ccccc2c1=O | 3 | -14 | 3 | i | i | -10
COc1ccc(C(=O)OCC(=O)NC2CCCCCCC2)cc1OC | -4 | 0 | -2 | x | i | 4
COCCNC(=O)/C(C#N)=C\c1ccc(CNS(=O)(=O)c2ccccc2)o1 | -1 | 3 | -3 | i | i | 12
Nc1cc(=O)[nH]c(SCc2nc3ccccc3n2Cc2ccccc2)n1 | 0 | 4 | 1 | i | i | -22
CN1C(=O)/C(=C\c2ccc(N(C)C)cc2)OC1=S | 211* | -132 | 46* | i | i | -187
O=C(Nc1cc(C(F)(F)F)ccc1-n1cncn1)c1ccc(-c2ccccc2)cc1 | -1 | 4 | -2 | i | i | -23
COc1cccc2c1C(=O)c1c(O)c3c(c(O)c1C2=O)C[C@@](O)(C(=O)CO)C[C@@H]3O[C@H]1C[C@H](N)[C@H](O)[C@H](C)O1 | 93* | -245 | 209* | i | i | -80
COC(=O)c1ccc(NC(=O)COC(=O)CSc2nc(C)cc(C)n2)cc1 | 0 | 4 | 3 | i | i | 52*
SMILES | CRFR2-BP ag | RTF Ca sens inh | cardiac RTF act | ANO1 block | ANO1 activ | CRFR2-BP antag
O=C(COc1ccccc1)N1CCN(c2ncccn2)CC1 | 0 | 1 | -2 | i | i | 4
CCS(=O)(=O)C1=NN2C(=N)/C(=C\c3ccc(OCCOc4cccc(OC)c4)c(OC)c3)C(=O)N=C2S1 | 0 | 0 | -6 | i | i | 53*
O=C(Nc1cc(S(=O)(=O)N2CCCCC2)ccc1Cl)c1ccccc1NS(=O)(=O)c1ccc(F)cc1 | 47 | -25 | 5 | 25* | i | 108*
O=C(NCc1ccccc1)c1ccc(Cl)cc1 | -1 | x | x | i | x | 86*
O=C(NC1CCCc2ccccc21)c1cncc(Br)c1 (stereo not drawn) | -2 | -1 | -1 | i | i | -12
CSc1ccccc1OCc1cc(C(=O)N2CCC(Oc3cccnc3)CC2)no1 | x | -5 | 7 | 25* | i | x
COc1ccc(C(=O)/C=C/C(=O)N(CC(=O)NC2CCCCC2)CC2CCCO2)c(O)c1 (stereo not drawn) | -2 | 3 | -1 | 100* | -6* | -15
Cc1ccc(NC(=O)CN2C(=O)S/C(=C/c3ccc(-c4cc(C(=O)O)ccc4C)o3)C2=O)cc1C | 18 | -6 | 15 | 100* | i | -22
Cn1c(C(=O)c2ccncc2)cc2ccccc21 | 0 | -2 | -8 | i | i | -10
COc1ccc(N(C(=O)c2cccc([N+](=O)[O-])c2)S(=O)(=O)c2ccc3c(c2)n(C)c(=O)n3C)cc1 | 0 | -3 | 1 | 100* | i | 19
Cc1cc(C)cc(NC(=O)CSCc2nc3c(nnn3Cc3ccc(F)cc3)c(=O)[nH]2)c1 | -1 | -5 | 0 | 25* | i | -4
